Source: PubChem (National Center for Advancing Translational Sciences (NCATS))
This excerpt belongs to a sample that is enriched for hits.
NTMT1 inhibitor: blocks human N-terminal methyltransferase 1 activity; NTMT1 MTase-Glo SAH luminescence, purified enzyme; Potency, µM (doses to about 114 µM), usual class: inhibitors; 59,000 tested, 2.5% active; AID 1645870; also: nearly all actives have a fitted effect of over 65% in size
Target sequence (Q9BV86 whole entry, looked up): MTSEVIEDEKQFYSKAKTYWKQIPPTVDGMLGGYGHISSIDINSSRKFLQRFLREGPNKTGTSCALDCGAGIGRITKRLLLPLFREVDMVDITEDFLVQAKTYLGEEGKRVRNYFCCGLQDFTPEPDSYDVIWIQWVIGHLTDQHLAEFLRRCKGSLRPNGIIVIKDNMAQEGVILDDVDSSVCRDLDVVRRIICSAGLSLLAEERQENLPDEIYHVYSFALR
PTAP-TSG101 blk: inhibitors of HIV-1 PTAP binding to human TSG101, validation. Q99816. Fluorescence polarization, FITC-PTAP peptide/Tsg101, 20 min. Potency, µM (top dose mostly 115 µM), actives largely listed as inhibitors. 44,000 tested, under 10 active
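Fluorescence polarization binding of Tsg101 binding domain (10 uM final) to FITC-labeled PTAP-motif peptide (50 nM final) in HEPES pH 7.5/NaCl/Tween 20/EDTA/TCEP buffer; 20 min at r.t. Actives by curve class, <25 µM, efficacy <60% inhibition.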
B2AR arrestin ag: beta-arrestin recruitment by human beta2-adrenergic receptor ligands; P07550; HTLA Tango cells, beta-arrestin recruitment, luciferase luminescence, 18 h; Potency, µM (series often up to 46.1 µM), hits mostly activators; 44,000 tested, under 10 active; AID 1347077
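Tango cells (recombinant beta2-AR, beta-arrestin, tTA-driven luciferase), 1500/well in DMEM 1% FBS, treated 18 h at 37 °C with compounds up to 46 µM; luciferin mix added, luminescence read after 15 min; %activity curves fitted and curve-classed.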
HTT-AS promoter: HTT-AS promoter activation; HEK293 HTT-AS promoter firefly luciferase reporter, 24 h; response scale: percent change from vehicle, -100% = no light; Potency, µM (top dose mostly 57.5 µM), actives largely listed as activators; 48,000 tested, 0.24% active; also: nearly all actives have a fitted effect of over 55% in size
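HEK293 cells carrying firefly luciferase reporters were seeded at 2,500 per well in Opti-MEM and cultured for 24 h. They were then treated with compounds at up to 57.5 uM final for 24 h at 37 degrees C before Dual-Glo luminescence readout.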
HTT prom inh: inhibitors of huntingtin promoter activity; AID 1508623; HEK293 HTT promoter firefly luciferase reporter, 24 h; Potency, µM (top dose mostly 57.5 µM), hits mostly inhibitors; 48,000 tested, 0.93% active; also: nearly all actives have a fitted effect of over 50% in size
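Quantitative HTS used concentration series of up to 57.5 uM final on HEK293 luciferase reporter cells, 24 h at 37 degrees C. Readout was Dual-Glo firefly luminescence.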
GALK inhibitor: inhibitors of human galactokinase (GALK) | P51570 | recombinant GALK, Kinase-Glo ATP luminescence, 1 h | Potency, µM (highest dose often 57.5 µM), hits mostly inhibitors | 44,000 tested, under 10 active | AID 1347072
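Human GALK (5 nM) was incubated with 35 uM ATP and 100 uM galactose in 20 mM HEPES pH 8.0 with MgCl2, NaCl, DTT and BSA for 1 h at room temperature. Remaining ATP was measured by Kinase-Glo Plus luminescence.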
A number is an active result; n = inactive; u = inconclusive; x = no result given; ! = not active in a repeat; [ ] = dose if it differs, or a comment. Calls follow the shape of the dose curve; as a rule, active = well fitted curve in the direction sought with a large enough effect; inconclusive = small, poorly fitted or top-dose-only effect, or another doubt; inactive = no such curve, though single readings can be large; an effect the other way counts as inactive or inconclusive.

SMILES	NTMT1 inhibitor	PTAP-TSG101 blk	B2AR arrestin ag	HTT-AS promoter	HTT prom inh	GALK inhibitor
Cc1nc(C)c(-c2ccc(SCC(=O)Nc3ccc(Cl)c(Cl)c3)nn2)s1	n	n	n	n	18µM	n
CCOc1ccc(-c2cn3c(n2)sc2cc(C(=O)NCCCN(CC)CC)ccc23)cc1	40µM	n	n	n	u	n
COc1ccc(CNC(=O)C(=O)NCC(c2cccnc2)N2CCN(c3ccccc3)CC2)cc1 (stereo not given)	n	n	n	n	12.6µM	n
COc1ccc(C(CC(=O)Nc2ccc(F)c(Cl)c2)N2Cc3ccccc3C2=O)cc1OC (stereo not given)	89µM	n	n	n	n	n
O=C(NCc1ccccc1)[C@H](Cc1ccccc1)NC(=O)[C@H]1O[C@@H]1C(=O)NCCc1ccc(O)cc1	n	x	x	x	x	x
Cc1cccc(OCC(=O)Nc2nc3c(s2)CC(C(C)(C)C)CC3)c1C (stereo not given)	u	n	n	n	n	n
CN1C(=O)CC[C@H]1c1cccnc1	n	x	x	n	n	x
O=C(Nc1cccc(F)c1)C1CCN(S(=O)(=O)c2ccc3[nH]c4c(c3c2)CCCCC4)CC1	n	n	n	n	25µM	n
O=C(Nc1ccc(Br)cc1)c1ccc(Br)c(S(=O)(=O)N2CCCCC2)c1	n	n	n	n	13µM	u
O=C1c2ccccc2-[n+]2ccc3c([nH]c4ccccc43)c21	45µM	x	x	n	u	x
COc1cc2nc(N3CCCC3)nc(NCCCCCN3CCCC3)c2cc1OC	32µM	x	x	x	x	x
COC(=O)c1ccc(NC(=O)CN(CCc2ccccc2)S(=O)(=O)c2ccc(OC)cc2)cc1	u	n	n	n	u	n
COc1cccc(NC(=O)C2CCN(S(=O)(=O)c3cc(-c4noc(C)n4)ccc3C)CC2)c1	n	n	n	n	13µM	n
CCCCCCCCCCCCCCCC[N+](C)(C)CC	25µM	x	x	n	u	x
Cc1cc(-c2ccc(/C=C3\SC(=Nc4ccc(Cl)c(C(=O)O)c4)NC3=O)o2)c([N+](=O)[O-])cc1C	25µM	x	x	x	x	x
Cc1ccc(-c2cc(C(=O)NC3CCCCC3)c3ccccc3n2)cc1C	n	x	x	x	x	x
CC(C)(C)NCc1cc(Nc2ccnc3cc(Cl)ccc23)c2c(c1O)CCCC2	n[0.501 µM]	x	x	x	x	x
COc1ccc(C2CC(=O)N(CC(=O)Nc3ccc(C(F)(F)F)cc3)c3ccccc3S2)cc1 (stereo not given)	n	n	n	n	n	n
Cc1cccc(CNc2ncnc3ccc(-c4cccnc4)cc23)c1	n	x	x	x	x	x
C=C1CC23CC1CCC2C12OC(=O)C(C)(CCC1O)C2C3C(=O)O (stereo not given)	n	x	x	x	x	x
COc1cc(Oc2ccnc3cc(OC)c(OC)cc23)ccc1NC(=O)NC(C)c1nccs1 (stereo not given)	79µM!	x	x	n	n	x
CCOc1ccc(-c2cc(CCCC(=O)NCCc3ccc(OC)c(OC)c3)no2)cc1	u	n	n	n	u	n
Cc1cccc(-c2noc(-c3ccc(N4CCN(C)CC4)c([N+](=O)[O-])c3)n2)c1	n	n	n	n	1.4µM	n
CCCN1CCN(CCCNC(=O)c2ccc3c(c2)sc2nc(-c4ccc(OCC)cc4)cn23)CC1	u	n	n	n	n	n
O=S(=O)(Nc1nccs1)c1ccc(NCc2cccc(O)c2)cc1	n	x	x	x	x	x
SMILES	NTMT1 inhibitor	PTAP-TSG101 blk	B2AR arrestin ag	HTT-AS promoter	HTT prom inh	GALK inhibitor
COc1cnc(-c2ccc(Cn3c(CC(C)(C)C(=O)O)c(SC(C)(C)C)c4cc(OC[C@@H]5Cc6ccccc6N5C(C)=O)ccc43)cc2)nc1	n	x	x	x	x	x
COc1ccc(-c2nc3scc(CCNS(=O)(=O)c4ccc(Oc5ccccc5)cc4)n3n2)cc1	n	n	n	n	n	n
O=C(O)CCCCN(CCc1ccccc1OCc1ccc(CCc2ccccc2)cc1)Cc1ccc(C(=O)O)cc1	n	x	x	x	x	x
O=C1CCCC2=C1C(c1[nH]ncc1Cl)N=C(Nc1ccccc1)N2 (stereo not given)	n	x	x	x	x	x
CCN(CC)CCn1c(-c2ccccc2)nc2c(NCCO)nc(C)nc21	89.1µM	x	x	x	x	x
COc1ccccc1N=c1scc(-c2ccc(S(=O)(=O)N3CCCC3)cc2)n1C	n	n	n	n	3.2µM	n
Cc1[nH]nc2ccc(-c3cncc(OC[C@@H](N)Cc4ccccc4)c3)cc12	25µM!	x	x	n	u	x
